Screens deposited in PubChem BioAssay by National Center for Advancing Translational Sciences (NCATS).
MARV entry inh – blocks Marburg virus binding to or entry into cells | 1.8% of 300,000 active | Potency, µM (highest dose often 37.8 µM), actives largely listed as inhibitors | Marburg virus pseudotyped entry inhibition, cell reporter; calls by dose curve; tested in HEK293 cells
HCMV inh – inhibitors of human cytomegalovirus | HFF cells, HCMV-luciferase reporter, 72 h; active compounds read low | activity change, negative = inhibition, % at 57.5 µM | 4.5% of 410,000 active; in the data active means activity change below about -60%; inconclusive means no clear call, values can overlap the other calls; inactive means above about -39%
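Inhibition of viral replication was scored as loss of reporter luminescence in HFFs infected with HCMV-luciferase (MOI 1 PFU/cell) for 72 h; compounds tested at 2 doses, normalized to buffer and Salinomycin controls.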
HCV inhibitor – HCV inhibition; AID 651820; Huh7.5.1 HCVcc-Cre infection, luciferase reporter, 44 h; 3.4% of 340,000 active; Potency, µM (titrated, usually from 41.8 µM), most hits filed as inhibitors; active means well fitted inhibition curve with a large enough effect; inconclusive means small, poorly fitted or top-dose-only effect, or another doubt; inactive means no such curve, though single readings can be large or run the other way
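Whole-lifecycle infectious HCVcc-Cre system; cells 1,000/well, compound then virus (~0.5 moi) added 4 h after plating, 44 h culture. Luciferase read 15 sec following 15 min substrate incubation, room temp.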
Vaccinia mCherry – vaccinia inhibition (mCherry reporter) | Vaccinia virus mCherry reporter infection, fluorescence | Potency, µM (titrated, usually from 36.5 µM), usual class: inhibitors | 0.63% of 310,000 active | AID 720579; calls by dose curve; tested in A549 cells; further: nearly all actives have a fitted effect of over 35% in size
Vaccinia Venus – inhibitors of vaccinia virus (Venus reporter); Vaccinia virus Venus reporter expression, fluorescence; Potency, µM (top dose mostly 36.5 µM), usual class: inhibitors; 0.46% of 330,000 active; AID 720580; calls by dose curve; tested in A549 cells; further: nearly all actives have a fitted effect of over 30% in size
Lassa entry inh – inhibitors of Lassa virus binding or cell entry; 1.2% of 300,000 active; Potency, µM (series often up to 37.9 µM), usual class: inhibitors; Lassa virus pseudotype entry inhibition, cell reporter; calls by dose curve; tested in HEK293 cells; further: nearly all actives have a fitted effect of over 50% in size
Large screens that a line does not name were inactive. Sampled rows, rich in hits. Any-hit rate of the full collection: about 7.8%.

CC(=O)c1c(C)[nH]c(C(=O)CSc2nc3ccccc3n2C)c1C	MARV entry inh inconclusive, HCMV inh -78, HCV inhibitor inconclusive, Lassa entry inh inconclusive
COc1ccc(-n2sc3c(c2=S)-c2cc(OC)ccc2NC3(C)C)cc1	MARV entry inh inconclusive, HCMV inh -68.0, HCV inhibitor inconclusive, Vaccinia mCherry inconclusive, Vaccinia Venus inconclusive
C[C@@H]1O[C@@H](O[C@H]2C[C@@H](O)[C@]3(CO)[C@H]4[C@H](O)C[C@]5(C)[C@@H](C6=CC(=O)OC6)CC[C@]5(O)[C@@H]4CC[C@]3(O)C2)[C@H](O)[C@H](O)[C@H]1O	MARV entry inh 0.0651µM, HCV inhibitor 2.24µM, Vaccinia mCherry 0.501µM, Vaccinia Venus 0.631µM, Lassa entry inh 0.0461µM (no result: HCMV inh)
CCOC(=O)[C@@H](C)N1[C@H](C)[C@H](c2ccccc2)Oc2cc(Br)ccc2S1(=O)=O	MARV entry inh 4.4µM (no result: HCMV inh, HCV inhibitor, Vaccinia mCherry, Vaccinia Venus, Lassa entry inh)
c1csc(C2=Nn3c(nnc3-c3ccncc3)SC2)c1	HCMV inh -81.4 (no result: Vaccinia mCherry)
CCCCNC(=O)c1[nH]c(C)c(C(C)=O)c1C	none
Cc1ccc(C(=O)Nc2nnc(S(=O)(=O)N(C)Cc3ccc(F)cc3)s2)cc1	HCMV inh active (no result: MARV entry inh, HCV inhibitor)
COc1cc(C(=O)NC(=S)N(C)Cc2ccccc2)cc(OC)c1OC	Vaccinia mCherry inconclusive, Vaccinia Venus inconclusive
OCCCc1nc2n(n1)C(c1ccccc1)C=C(c1ccc(F)cc1)N2 (centres undefined)	HCV inhibitor 11.2µM (no result: Vaccinia mCherry, Vaccinia Venus)
CN(C)S(=O)(=O)c1ccc(Cl)c(NC(=O)CN2CCc3ccccc3C2)c1	MARV entry inh inconclusive, HCMV inh -64, HCV inhibitor inconclusive, Lassa entry inh inconclusive
c1ccc(-c2nccc(-c3ccco3)n2)nc1	HCMV inh inconclusive, Vaccinia mCherry inconclusive
Cc1cc(Nc2ccc(Cl)cc2)nc(NCc2ccccc2)n1	MARV entry inh inconclusive, HCV inhibitor inconclusive, Vaccinia mCherry 11µM, Vaccinia Venus inconclusive, Lassa entry inh inconclusive
COc1cc(C(=O)NC(=S)N(CCc2ccccc2)CCc2ccccc2)cc(OC)c1OC	MARV entry inh 3.2µM, HCV inhibitor inconclusive, Lassa entry inh inconclusive
O=c1[nH]c2cccnc2n1-c1cccc([N+](=O)[O-])c1	HCMV inh -85
NC(=S)N=Nc1c(O)n(CC(=O)Nc2ccccc2)c2ccccc12	none (no result: MARV entry inh, Vaccinia mCherry, Vaccinia Venus, Lassa entry inh)
COc1ccc(N2CCN(C(c3cccc(OC)c3OC)c3nnnn3C3CCCC3)CC2)cc1 (centres undefined)	MARV entry inh inconclusive, HCV inhibitor inconclusive, Lassa entry inh 2.8µM (no result: Vaccinia mCherry)
O=C(CSc1nc2ccsc2c(=O)n1-c1ccc(Cl)cc1)NCc1ccc(Cl)cc1	Lassa entry inh inconclusive (no result: MARV entry inh, HCV inhibitor)
COc1ccc(C(=O)c2oc3ccccc3c2N)cc1	HCMV inh -67.0 (no result: Vaccinia mCherry, Vaccinia Venus)
Oc1ccc(N2CCN(c3nnnn3-c3ccccc3)CC2)cc1	HCMV inh -63, Lassa entry inh inconclusive
O=C(Cn1c(=O)nc(-c2ccccc2)c2cc(Cl)ccc21)N1CCN(c2ccccc2F)CC1	Lassa entry inh inconclusive (no result: MARV entry inh, HCV inhibitor)
CN1/C(=C\C=C2/SC(=S)NC2=O)C(C)(C)c2ccccc21	HCMV inh -93, HCV inhibitor inconclusive (no result: MARV entry inh, Lassa entry inh)
Cc1cccc(NC(=S)Nc2ccc(Oc3ccccc3)cc2)n1	MARV entry inh inconclusive, HCMV inh -61, HCV inhibitor inconclusive
O=C1Cc2c([nH]c3ccc(Br)cc23)-c2ccccc2N1	MARV entry inh inconclusive, HCMV inh -75.2, HCV inhibitor inconclusive, Vaccinia mCherry inconclusive, Vaccinia Venus inconclusive, Lassa entry inh inconclusive
CCOC(=O)c1c(NC(=O)CN2CCN(C)CC2)sc(C(=O)Nc2ccccc2)c1C	MARV entry inh inconclusive, HCV inhibitor 6.31µM
Cn1c(NCc2ccccc2)nc2cnc(Nc3ccccc3Cl)cc21	none (no result: MARV entry inh, HCV inhibitor, Vaccinia mCherry, Vaccinia Venus, Lassa entry inh)
CCO[C@H](c1cc(OC)cc([N+](=O)[O-])c1OC)[C@H](C)[C@@H](OC)[C@H](C)C=CCC(=O)OC	none (no result: HCMV inh, HCV inhibitor, Vaccinia mCherry, Vaccinia Venus, Lassa entry inh)
CCOC(=O)C1=CCN(S(=O)(=O)c2cccc(Cl)c2)C1c1ccc(Cl)c(Cl)c1 (centres undefined)	none (no result: MARV entry inh, HCV inhibitor, Vaccinia mCherry, Vaccinia Venus, Lassa entry inh)
CCOc1ccc(OCC)c2sc(C)nc12	HCV inhibitor 10µM (no result: Vaccinia mCherry, Vaccinia Venus)
c1ccc(-c2nc(-n3nc4ccccc4n3)nc3ccccc23)cc1	MARV entry inh inconclusive, HCV inhibitor 14µM, Lassa entry inh inconclusive (no result: Vaccinia mCherry)
O=C(C1CCC(=O)N(C2CCCC2)C1)N1CCN(c2ccc(Cl)cc2)CC1 (centres undefined)	none (no result: MARV entry inh, Vaccinia mCherry, Vaccinia Venus, Lassa entry inh)
CCc1nc2ccccc2n(CC)c1=O	MARV entry inh inconclusive
COCc1cc(C)nc(SCC(=O)Nc2cc3c(cc2C#N)OCO3)c1C#N	HCV inhibitor 10µM
Cc1ccc(O)c(NC(=O)CCS(=O)(=O)c2nc(-c3cccs3)cc(C(F)(F)F)n2)c1	HCMV inh -100, Lassa entry inh inconclusive (no result: HCV inhibitor)
CC(CCN1CCc2nc(-c3ccccc3)c(-c3ccccc3)cc2C1)=NO[C@H](C)CN1CCCCc2nc(C)c(C)cc21	none (no result: HCMV inh, HCV inhibitor, Vaccinia mCherry, Vaccinia Venus, Lassa entry inh)
CCN(Cc1ccncc1)Cc1ccc2c(c1)CN(C(=O)c1ccccc1)CCO2	none (no result: MARV entry inh, HCMV inh, HCV inhibitor, Lassa entry inh)
COc1ccc(CC(=O)NNc2ncnc3c2cnn3-c2ccc(C)cc2)cc1	none
Cc1ccccc1-c1ccc(CN2CCc3nnc(CNC(=O)c4ccccn4)n3CC2)cc1	none (no result: MARV entry inh, HCMV inh, HCV inhibitor, Lassa entry inh)
NC(=S)NN=C(Cc1ccccc1)Cc1ccccc1	MARV entry inh inconclusive, HCMV inh -70, HCV inhibitor inconclusive, Vaccinia mCherry inconclusive, Vaccinia Venus inconclusive, Lassa entry inh inconclusive
Cc1cc(N2CCC(C)CC2)nc(-c2ccccc2O)n1	HCV inhibitor inconclusive (no result: MARV entry inh, Vaccinia mCherry, Vaccinia Venus, Lassa entry inh)
O=C(NC(=S)N1CCN(CCO)CC1)C12CC3CC(CC(C3)C1)C2	MARV entry inh inconclusive, HCMV inh -73
CCOC(=O)Cc1csc(NC(=O)/C=C\c2ccccc2Cl)n1	MARV entry inh inconclusive, HCV inhibitor 10µM, Lassa entry inh inconclusive
CCOc1ccccc1NC(c1nnc(-c2ccccc2)o1)c1ccc(F)cc1Cl (centres undefined)	none (no result: HCV inhibitor)
C#CCCCON=C1C[C@@H](O)[C@@H](O)[C@@H]2[C@H]3C(=O)N(C(C)(C)C)C(=O)[C@@H]3CC[C@H]12	none (no result: HCMV inh, HCV inhibitor, Vaccinia mCherry, Vaccinia Venus, Lassa entry inh)
COC(=O)c1ccc(COc2cccc3c2OC(C)(C)C3)cc1	none
COc1ccc2c(c1)-c1c(sn(-c3ccccc3)c1=S)C(C)(C)N2	HCMV inh inconclusive, HCV inhibitor inconclusive
O=C(Nc1nc2ccc(Cl)cc2s1)c1ccc(N2CCCCC2)c([N+](=O)[O-])c1	MARV entry inh inconclusive, HCMV inh -66.7, Lassa entry inh inconclusive
COc1c2ccc(OCC/C(C)=C/C(=O)C=C(C)C)cc2nc2occc12	HCMV inh -101, Vaccinia Venus inconclusive (no result: MARV entry inh, Lassa entry inh)
COc1cc(/C=C2\SC(=O)NC2=O)ccc1Oc1ccc([N+](=O)[O-])cc1[N+](=O)[O-]	HCMV inh -75.1
CCC1CN(CCC(=O)NC2CCOC(C)(C)C2)Cc2cc(OC)ccc2O1 (centres undefined)	none (no result: MARV entry inh, HCMV inh, HCV inhibitor, Lassa entry inh)
COc1ccccc1NS(=O)(=O)c1cccc(NS(=O)(=O)c2ccc(Cl)c(C(=O)O)c2)c1	MARV entry inh inconclusive
Cc1cc(N2CCC(C)CC2)nc(NCc2ccccc2)n1	MARV entry inh inconclusive, HCMV inh -85, HCV inhibitor 6.3µM, Lassa entry inh 18µM (no result: Vaccinia mCherry, Vaccinia Venus)
CCc1ccccc1NC(=O)NC1CC2CCC(C1)N2Cc1cccs1 (centres undefined)	none
